# Laboratory results from ChEMBL document CHEMBL4513216, “Probing the Open Global Health Chemical Diversity Library for Multistage-Active Starting Points for Next-Generation Antimalarials” (ACS Infect Dis, 2020).
# The campaign covered roughly 69,000 compounds. About 8,600 (12%) showed an effect of 50% or more. The entries come from a sample that favours strong results as a whole.
# System: Plasmodium berghei
# Assay: Screen against P. berghei liver stage (PbLuc), transformed with Luciferase, at 10uM
# Assay type: functional, HepG2
# Conditions: tested at 10 uM
row,SMILES,INHIBITION [%]
1,Cc1nc(CNC(=O)c2cc(Cn3ccnc3C(C)C)[nH]n2)sc1C,37.9
2,O=C(NCC1CC1)[C@@H]1C[C@@H]2CCN(Cc3ccccc3)C[C@H]2O1,0.618
3,Cc1cc(Oc2ccccc2)nc(C2CCCCN2)n1 (configuration not stated),16.5
4,CN1CCN(C(=O)c2cnc3c(cnn3C3CCCC3)c2)CC1,24.8
5,CC(Cc1ccco1)NC(=O)Nc1ccc(N2CCCC2)nc1 (configuration not stated),21.425
6,Cc1ccccc1C(CNC(=O)CSc1nnc(N)s1)N(C)C (configuration not stated),54.7
7,CCc1ccccc1OCCN1C[C@@H](NS(C)(=O)=O)[C@H](C(C)C)C1,57.3
8,CN1CCCN(c2nccc(-c3cc(C(=O)O)ccn3)n2)CC1,41.4
9,C[C@H]1C[C@H]2CN(C(=O)c3ccncn3)CC[C@@H]2O1,35.8
10,Cn1c(=O)c2cc(C(=O)NCc3ccccn3)ccc2n(C)c1=O,26.3
11,CCS(=O)(=O)NCc1nc(C)cc(N2CCCC2)n1,25.1
12,O=S(=O)(C1CC1)N1C[C@H]2CCC[C@@]2(COc2ccccn2)C1,0.79
13,CC(=O)N[C@@H]1CN(c2nc(CO)cs2)C[C@H]1c1ccc(C)o1,65.6
14,CC(C)N1CCC2(C=C(C(=O)N(C)C)c3ccccc32)CC1,-41.6
15,O=C([C@@H]1C[C@@H]2CCN(CCc3ccccc3)C[C@H]2O1)N1CCCC1,50
16,Cc1nn(C)c(N(C)C)c1CNC(C)COc1ccccc1F (configuration not stated),23.4
17,Cc1nc(NCc2ccc(F)cc2)cc(C(=O)N2CCOCC2)n1,-10.1
18,Cc1cc(C)c(C(=O)N(C)CCN(C)C(=O)OC(C)(C)C)[nH]1,11.4
19,c1coc(-c2noc(CN3CCCCC3Cn3cncn3)n2)c1 (configuration not stated),17.4
20,CC(C(=O)N1CCCN(Cc2ccc(C#N)cc2)CC1)n1cccn1 (configuration not stated),19.583
21,c1ccc(CCN2CCN(c3ccc4nncn4n3)CC2)nc1,20.1
22,Cc1ccc(N2CCC3(CCN(Cc4csc(C)n4)CC3)CC2)nn1,58.7
23,CN(C)c1ccccc1C(=O)N1CCOC2(CNCCOC2)C1 (configuration not stated),8.53
24,COCCn1ccc(NCc2sccc2C)n1,-60.1
25,CC(C)Oc1ccccc1CNC(=O)N(C)C(C)CS(C)(=O)=O (configuration not stated),33.2
26,O=C(NCCn1ccnc1)N1CCN(Cc2ccsc2)CC1,19.5
27,CS(=O)(=O)N1CCCC(Cc2cnc(Br)cn2)CC1 (configuration not stated),37.8
